# Experimental data reported in the supplement of paper PMC10338343.
# ± gives the standard deviation.
# Key:
# [1] = tested on: MILI (PIWIL2) piRISC loaded with piRNA #1 (26 nt); assay: pre-steady-state target cleavage rate (min^-1); guide: piRNA #1 5'p-UGAGGUAGUAGGUUGUAUAGUAUCCA; higher = faster piRNA-guided slicing of the target; conditions: auxiliary factor: 500 nM mouse GTSF1
# Summary of the method: (§1)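 Cleave-'n-Seq: 1 nM active affinity-purified piRISC with one synthetic guide and 0.1 nM transcribed, DNA-blocked target RNA library were mixed, with or without 500 nM GTSF1 partner protein, in HEPES–potassium acetate buffer at 33 °C for 0–8 or 0–960 min. Uncleaved targets were sequenced and normalised to depth and to weakly complementary targets, three trials were pooled, and k3 was capped at 0.0001 min^-1. The pre-steady-state cleavage rate was fitted […].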
# [2] = tested on: EfPiwi piRISC loaded with piRNA #1 (26 nt); assay: pre-steady-state target cleavage rate (min^-1); auxiliary factor: 500 nM Ephydatia muelleri Gtsf1; guide: piRNA #1 5'p-UGAGGUAGUAGGUUGUAUAGUAUCCA; MIWI and MILI are mouse PIWI proteins and EfPiwi is from a freshwater sponge; tags in brackets are library labels; higher = faster piRNA-guided slicing of the target
# Summary of the method: as §1
sequence,measurement,setting,value
GGAGUGGAUAGUAUACAACCUACAACCUCA,pre-steady-state target cleavage rate,[1],0.0845 ± 0.011
same,pre-steady-state target cleavage rate,[2],0.00254 ± 0.0017
GGAGUGGUAUCUAUACAACCUACUACCUCA,pre-steady-state target cleavage rate,[1],0.136 ± 0.0091
same,pre-steady-state target cleavage rate,[2],0.0613 ± 0.023
GGAGACCAUACUAUACAACGUACUACCUGA,pre-steady-state target cleavage rate,[1],0.011 ± 0.0036
same,pre-steady-state target cleavage rate,[2],0.00457 ± 0.0027
GGAGUGGAUACUUUACAACCUUCUACCUCA,pre-steady-state target cleavage rate,[1],0.0065 ± 0.0017
same,pre-steady-state target cleavage rate,[2],0.00301 ± 0.0026
GGAGACCAAACUAUACAACGUACUACCUCA,pre-steady-state target cleavage rate,[1],0.0124 ± 0.0071
same,pre-steady-state target cleavage rate,[2],0.00528 ± 0.0034
GGAGACGAUACUAUACAACCUACUACCGCA,pre-steady-state target cleavage rate,[1],0.161 ± 0.021
same,pre-steady-state target cleavage rate,[2],0.00926 ± 0.0033
GGAGCGGAUACUAUACAACCUACUACCUCA,pre-steady-state target cleavage rate,[1],0.203 ± 0.013
same,pre-steady-state target cleavage rate,[2],0.141 ± 0.048
GGAGACGAUACUAUACAACACUACUACCUCA,pre-steady-state target cleavage rate,[1],0.00963 ± 0.0034
same,pre-steady-state target cleavage rate,[2],0.00912 ± 0.0032
GGAGACGAUACUCUACAACCUACUACCUCA,pre-steady-state target cleavage rate,[1],0.176 ± 0.012
same,pre-steady-state target cleavage rate,[2],0.00744 ± 0.0035
GGAGUGGAUACUAUACAACCUACUAGCCUCA,pre-steady-state target cleavage rate,[1],0.115 ± 0.019
same,pre-steady-state target cleavage rate,[2],0.00369 ± 0.0017
GGAGUGCAUACUAUACAACCUACUAGCUCA,pre-steady-state target cleavage rate,[1],0.0656 ± 0.0098
same,pre-steady-state target cleavage rate,[2],0.00282 ± 0.0024
GGAGUGGAUACUAUACUUCCUACUACCUCA,pre-steady-state target cleavage rate,[1],0.202 ± 0.013
same,pre-steady-state target cleavage rate,[2],0.0195 ± 0.01
GGAGACCUUACUAUACAACCCACUACCUCA,pre-steady-state target cleavage rate,[1],0.0224 ± 0.0038
same,pre-steady-state target cleavage rate,[2],0.00926 ± 0.0048
GGAGACGAUAGUAUACAACCUACAACCUCA,pre-steady-state target cleavage rate,[1],0.106 ± 0.011
same,pre-steady-state target cleavage rate,[2],0.00195 ± 0.0018
GGAGUGGAUACUAUAGAACCUACUACCACA,pre-steady-state target cleavage rate,[1],0.0519 ± 0.0082
same,pre-steady-state target cleavage rate,[2],0.0024 ± 0.001
GGAGACCUAUCUUUUCAACCUACUACCUCA,pre-steady-state target cleavage rate,[1],0.0272 ± 0.0082
same,pre-steady-state target cleavage rate,[2],0.00766 ± 0.0047
GGAGAGGAUACUAUACAACCUACUACCUCA [g2:g25:cont:t1A],pre-steady-state target cleavage rate,[1],0.206 ± 0.017
same,pre-steady-state target cleavage rate,[2],0.0912 ± 0.033
GGAGACCUAACAAUACAACCUACUACCUCA,pre-steady-state target cleavage rate,[1],0.0822 ± 0.019
same,pre-steady-state target cleavage rate,[2],0.00868 ± 0.0037
GGAGACGAUACUAUACAACCAACUACCUCA,pre-steady-state target cleavage rate,[1],0.00952 ± 0.004
same,pre-steady-state target cleavage rate,[2],0.00552 ± 0.0017
GGAGAGGAUACUAUUCAAGCUACUACCUCA,pre-steady-state target cleavage rate,[1],0.131 ± 0.014
same,pre-steady-state target cleavage rate,[2],0.00323 ± 0.002
GGAGAGGUAACUAUACAACCUACUACCUCA,pre-steady-state target cleavage rate,[1],0.103 ± 0.015
same,pre-steady-state target cleavage rate,[2],0.00695 ± 0.0039
GGAGACCAUUCUAUACAACCUACUUCCUCA,pre-steady-state target cleavage rate,[1],0.0522 ± 0.0086
same,pre-steady-state target cleavage rate,[2],0.00372 ± 0.0035
GGAGACCAUACUAUACAACCUACUACCUUA,pre-steady-state target cleavage rate,[1],0.22 ± 0.024
same,pre-steady-state target cleavage rate,[2],0.0127 ± 0.0048
GGAGACCUAACUAAACAACCUACUACCUCA,pre-steady-state target cleavage rate,[1],0.0743 ± 0.017
same,pre-steady-state target cleavage rate,[2],0.00631 ± 0.0031
GGAGUGGUUACUAUACAACCUACAACCUCA,pre-steady-state target cleavage rate,[1],0.0861 ± 0.0095
same,pre-steady-state target cleavage rate,[2],0.00227 ± 0.0015
GGAGAGGAUACUAAACAACCUACUACCUGA,pre-steady-state target cleavage rate,[1],0.0485 ± 0.011
same,pre-steady-state target cleavage rate,[2],0.00273 ± 0.0018
GGAGACGAUACUAGACAACCUACUACCUCA,pre-steady-state target cleavage rate,[1],0.171 ± 0.013
same,pre-steady-state target cleavage rate,[2],0.00452 ± 0.0029
GGAGACCUAUGUAUACAACCUACUACCUCG [g2:g19:cont:t1G],pre-steady-state target cleavage rate,[1],0.0649 ± 0.0098
same,pre-steady-state target cleavage rate,[2],0.00909 ± 0.0048
GGAGUCGAUACUAUACAACCUACAACCUCA,pre-steady-state target cleavage rate,[1],0.0405 ± 0.0054
same,pre-steady-state target cleavage rate,[2],0.00324 ± 0.0017
GGAGACCUUACUAUACCACCUACUACCUCA,pre-steady-state target cleavage rate,[1],0.109 ± 0.014
same,pre-steady-state target cleavage rate,[2],0.006 ± 0.003
GGAGACGAGUACUAUACAACCUACUACCUCA,pre-steady-state target cleavage rate,[1],0.176 ± 0.014
same,pre-steady-state target cleavage rate,[2],0.0147 ± 0.0053
GGAGACCAUACUAUCACAACCUACUACCUCA,pre-steady-state target cleavage rate,[1],0.136 ± 0.019
same,pre-steady-state target cleavage rate,[2],0.0399 ± 0.014
GGAGACCAUACUUAUACAACCUACUACCUCA,pre-steady-state target cleavage rate,[1],0.132 ± 0.016
same,pre-steady-state target cleavage rate,[2],0.0757 ± 0.028
GGAGAGGAUACUAUACAACCUACUAGCCUCA,pre-steady-state target cleavage rate,[1],0.123 ± 0.02
same,pre-steady-state target cleavage rate,[2],0.00421 ± 0.0018
GGAGUGGAUACUAAACAACCUACAACCUCA,pre-steady-state target cleavage rate,[1],0.0728 ± 0.009
same,pre-steady-state target cleavage rate,[2],0.00162 ± 0.0015
GGAGACCAUACUAUACAACCUGCUACCUCA,pre-steady-state target cleavage rate,[1],0.0337 ± 0.0076
same,pre-steady-state target cleavage rate,[2],0.0759 ± 0.029
GGAGACGAUACUAUACAACCAACUACCUGA,pre-steady-state target cleavage rate,[1],0.00533 ± 0.0024
same,pre-steady-state target cleavage rate,[2],0.00427 ± 0.0022
GGAGAGGUUACUAUACAACCUACUAGCUCA,pre-steady-state target cleavage rate,[1],0.00459 ± 0.0029
same,pre-steady-state target cleavage rate,[2],0.00306 ± 0.0015
GGAGACCAUCUAUACAACCUACUACCUCA,pre-steady-state target cleavage rate,[1],0.112 ± 0.013
same,pre-steady-state target cleavage rate,[2],0.00903 ± 0.0054
GGAGUGGAUACUAAACAACCUACUACCACA,pre-steady-state target cleavage rate,[1],0.113 ± 0.011
same,pre-steady-state target cleavage rate,[2],0.003 ± 0.0021
GGAGACGAAACUAUACAACCUACUACCUGA,pre-steady-state target cleavage rate,[1],0.149 ± 0.039
same,pre-steady-state target cleavage rate,[2],0.00491 ± 0.0026
GGAGUGGAUACUAUACAACCAACUACCACA,pre-steady-state target cleavage rate,[1],0.00424 ± 0.0025
same,pre-steady-state target cleavage rate,[2],0.00391 ± 0.0018
GGAGUGCAUACUAUACAACCUACUACCUGA,pre-steady-state target cleavage rate,[1],0.09 ± 0.011
same,pre-steady-state target cleavage rate,[2],0.00576 ± 0.0029
GGAGACCUAAGCUAUACAACCUACUACCUCA,pre-steady-state target cleavage rate,[1],0.141 ± 0.028
same,pre-steady-state target cleavage rate,[2],0.184 ± 0.066
GGAGAGGAUACUAUACAACCCUACUACCUCA,pre-steady-state target cleavage rate,[1],0.0028 ± 0.0028
same,pre-steady-state target cleavage rate,[2],0.00598 ± 0.0032
GGAGACGAUACUAUACAACCUACUACGAGA,pre-steady-state target cleavage rate,[1],0.11 ± 0.034
same,pre-steady-state target cleavage rate,[2],0.00501 ± 0.0017
GGAGACGAUACUAUACAAGCUACUACGUCA,pre-steady-state target cleavage rate,[1],0.205 ± 0.032
same,pre-steady-state target cleavage rate,[2],0.00352 ± 0.0014
GGAGACCUAUGUAUUCAACCUACUACCACA,pre-steady-state target cleavage rate,[1],0.0995 ± 0.016
same,pre-steady-state target cleavage rate,[2],< 0.0001
GGAGAGCAUACUAUACAACCUACUACCUCA,pre-steady-state target cleavage rate,[1],0.188 ± 0.015
same,pre-steady-state target cleavage rate,[2],0.0285 ± 0.012
GGAGACCUAUCUAUACAACCUACUAUCUCA,pre-steady-state target cleavage rate,[1],0.0794 ± 0.013
same,pre-steady-state target cleavage rate,[2],0.00591 ± 0.004
GGAGACCUAACUAUACAACGUACUACCUCA,pre-steady-state target cleavage rate,[1],0.0137 ± 0.0057
same,pre-steady-state target cleavage rate,[2],0.00454 ± 0.0022
GGAGAGCAUACAAUACAACCUACUACCUCA,pre-steady-state target cleavage rate,[1],0.206 ± 0.017
same,pre-steady-state target cleavage rate,[2],0.00861 ± 0.0046
GGAGUGGAUACUAUACAACUACUACCUCA,pre-steady-state target cleavage rate,[1],0.0608 ± 0.0047
same,pre-steady-state target cleavage rate,[2],0.00835 ± 0.0039
GGAGAGGAUACUUUACAACGUACUACCUCA,pre-steady-state target cleavage rate,[1],0.018 ± 0.0029
same,pre-steady-state target cleavage rate,[2],0.00409 ± 0.0016
GGAGAGGAUACUAAACAACGUACUACCUCA,pre-steady-state target cleavage rate,[1],0.013 ± 0.0022
same,pre-steady-state target cleavage rate,[2],0.00367 ± 0.002
GGAGUGGAUACUAUACAUCCUACUACCUGA,pre-steady-state target cleavage rate,[1],0.0983 ± 0.018
same,pre-steady-state target cleavage rate,[2],0.00497 ± 0.0018
GGAGAGGAUACUAUACAACCUACUAUCUCA,pre-steady-state target cleavage rate,[1],0.131 ± 0.012
same,pre-steady-state target cleavage rate,[2],0.081 ± 0.036
GGAGACGAUACUAUACAACCUACUCCCUCA,pre-steady-state target cleavage rate,[1],0.106 ± 0.017
same,pre-steady-state target cleavage rate,[2],0.00312 ± 0.00092
GGAGACCAUACUAUACAACCUACAACCUGA,pre-steady-state target cleavage rate,[1],0.0179 ± 0.0095
same,pre-steady-state target cleavage rate,[2],0.00439 ± 0.0042
GGAGUGGAUAGUAUACAACCUACUAGCUCA,pre-steady-state target cleavage rate,[1],0.00679 ± 0.003
same,pre-steady-state target cleavage rate,[2],0.00291 ± 0.0018
